Source: PubChem BioAssay
Active and inactive are the calls of the source.

Key:
[1] = tested on: Plasmodium falciparum Sir2 (PF13_0152, Sir2A); test: Plasmodium falciparum Sir2A binding compounds – biochemical, small-molecule microarray, 635 nm fluorescence, primary screen (AID 1098); conditions: fluorescence 635 nm, higher = more signal;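 further: score merges spot fluorescence intensity with its signal-to-noise ratio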
[2] = probe aDKK1 binding to arrayed compounds – biochemical, biotinylated probe, 635/667 nm fluorescence, primary screen (AID 1099); conditions: small-molecule microarray, higher = more signal;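 further: score merges 667nm spot fluorescence with signal to noise across triplicate slides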
[3] = probe aCHRDL2 binding to arrayed compounds – biochemical, biotinylated probe, 635/667 nm fluorescence, primary screen (AID 1100); conditions: small-molecule microarray, higher = more signal
[4] = change in splice reporter luminescence, either direction, cell-based, HEK293, spliceosome inhibition project, primary screen (AID 1101); conditions: HEK293 splicing luciferase reporter, 24 h, higher = more signal, called active from +8 up or from −8 down;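 further: HEK293 cells carrying a splicing-competent luciferase reporter gene; test concentration not given here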
[5] = target: Fibroblast growth factor 10 (Homo sapiens) (UniProt O15520); test: compounds binding fibroblast growth factor 10 – biochemical, small-molecule microarray, 635 nm fluorescence, primary screen (AID 1102); conditions: FGF10 binding, fluorescence 635 nm, higher = more signal
[6] = tested on: glycogen synthase kinase-3 (GSK3A per assay name; protocol says GSK3B); test: compounds binding glycogen synthase kinase-3 – biochemical, small-molecule microarray, 635 nm fluorescence, GSK3A, primary screen (AID 1103); conditions: fluorescence 635 nm, higher = more signal; further: the record names both GSK3A and GSK3B
[7] = target: Epidermal growth factor receptor (Homo sapiens) (UniProt P00533); test: compounds binding epidermal growth factor receptor – biochemical, small-molecule microarray, 635 nm fluorescence, primary screen (AID 1104); conditions: EGFR binding, higher = more signal;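 further: score merges 667 nm emission intensity with spot signal to noise over triplicate slides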
[8] = target: Follistatin-related protein 3 (Homo sapiens) (UniProt O95633); test: compounds binding follistatin-related protein 3 – biochemical, small-molecule microarray, 635 nm fluorescence, primary screen (AID 1105); conditions: FSTL3 binding, higher = more signal;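 further: score merges emission near 667 nm and signal to noise per printed spot across three slides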
[9] = target: Dickkopf-related protein 1 (Homo sapiens) (UniProt O94907); test: small molecules binding DKK1 protein – biochemical, small-molecule microarray, 635 nm fluorescence scan, primary screen (AID 1106); conditions: higher = more signal;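 further: score merges emission near 667 nm with signal to noise over three replicate slides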
[10] = tested on: Inhibin beta A chain (activin A); test: small molecules binding activin A – biochemical, small-molecule microarray, 635 nm fluorescence scan, primary screen (AID 1107); conditions: INHBA, higher = more signal;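 further: mouse activin A protein probed at 4.33 µg/mL on printed slides; score merges bound-protein fluorescence near 667 nm with spot signal-to-noise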
[11] = tested on: Human papillomavirus type 1a protein E7 (residues 44-93); test: small molecules binding HPV E7 44-93 – biochemical, small-molecule microarray, residues 44-93, 635 nm fluorescence, primary screen (AID 1108); conditions: fluorescence 635 nm, higher = more signal;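 further: E7 fragment applied at 1 µg/mL in TBST for 1 h at 4 C; score combines spot fluorescence with its signal to noise ratio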
[12] = hepatitis C replication reporter changes, two-sided – Huh7 cells, luciferase reporter, HCV replication inhibitor project, primary screen (AID 1109); conditions: Huh7 HCV replicon luciferase reporter, 48 h; higher = more signal;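 further: huh7 hepatoma cells harbouring a luciferase neomycin HCV replicon reporter; luciferase luminescence as measure of HCV replicon replication; test concentration not given here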
[13] = target: Left-right determination factor 2 (Homo sapiens) (UniProt O00292); test: small molecules binding LEFTY2 protein – biochemical, small-molecule microarray, 635 nm fluorescence scan, primary screen (AID 1110); conditions: higher = more signal
[14] = target: Calmodulin-1 (Homo sapiens) (UniProt P0DP23); test: small molecules binding calmodulin-1 with EGTA – biochemical, small-molecule microarray, Cy5-labelled CALM1, profiling panel (AID 1111); conditions: Cy5-CALM1 binding fluorescence, higher = more signal;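 further: labelled calmodulin applied in Tris saline Tween buffer holding calcium plus EGTA and DTT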
[15] = target: Calmodulin-1 (Homo sapiens) (UniProt P0DP23); test: small molecules binding Ca-loaded calmodulin-1 – biochemical, small-molecule microarray, Cy5-labelled CALM1, plus calcium, artefact control for SMM control-protein annotation, profiling panel (AID 1112); conditions: Cy5-CALM1 binding fluorescence, higher = more signal;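 further: score merges spot fluorescence with signal to noise from triplicate slides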
[16] = probe aWnt5a binding to arrayed compounds – biochemical, biotinylated probe, 635/667 nm fluorescence, primary screen (AID 1113); conditions: small-molecule microarray, higher = more signal;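 further: score merges 667 nm fluorescence intensity with signal-to-noise per printed feature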
[17] = probe aShh binding to arrayed compounds – biochemical, biotinylated probe, 635/667 nm fluorescence, primary screen (AID 1114); conditions: small-molecule microarray, higher = more signal;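 further: probe is biotin-labelled aShh protein from a stem cell growth factor screen; measures binding of labelled protein to compounds printed on the slide; score merges feature fluorescence at 667 nm with signal-to-noise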
[18] = probe aNog binding to arrayed compounds – biochemical, biotinylated probe, 635/667 nm fluorescence, primary screen (AID 1115); conditions: small-molecule microarray, higher = more signal;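 further: probe is biotinylated aNog protein used at 0.15 µg/mL for 1 h at 4 C; z-score combines 667 nm fluorescence of each spot with its signal to noise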
[19] = target: Torsin-1A-interacting protein 1 (Homo sapiens) (UniProt Q5JTV8); test: compound microarray binding of lysate hLAP1 – cell lysate, small-molecule microarray, COS7 lysate, 635/667 nm fluorescence, primary screen (AID 1116); conditions: 635 nm fluorescence, higher = more signal
[20] = target: Alpha-bungarotoxin (Bungarus multicinctus) (UniProt P60615); test: compounds binding labelled alpha-BTX control protein – biochemical, small-molecule microarray, Alexa647 label, 635/667 nm fluorescence, artefact control for SMM control protein annotation, profiling panel (AID 1117); conditions: alpha-BTX-A647 binding fluorescence, higher = more signal
Sequence of Alpha-bungarotoxin (Bungarus multicinctus) (P60615 whole entry, looked up): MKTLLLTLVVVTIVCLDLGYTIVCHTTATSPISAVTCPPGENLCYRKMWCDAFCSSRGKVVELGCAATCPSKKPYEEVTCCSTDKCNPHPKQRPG

Sequence of Dickkopf-related protein 1 (Homo sapiens) (O94907 whole entry, looked up): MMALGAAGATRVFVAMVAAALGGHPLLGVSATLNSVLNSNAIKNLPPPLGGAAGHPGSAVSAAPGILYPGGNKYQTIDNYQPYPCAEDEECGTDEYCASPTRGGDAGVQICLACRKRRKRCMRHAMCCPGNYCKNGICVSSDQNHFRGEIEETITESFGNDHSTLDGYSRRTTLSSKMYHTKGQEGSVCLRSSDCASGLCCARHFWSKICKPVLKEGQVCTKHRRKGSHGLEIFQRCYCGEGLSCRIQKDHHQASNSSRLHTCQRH
Sequence of Follistatin-related protein 3 (Homo sapiens) (O95633 whole entry, looked up): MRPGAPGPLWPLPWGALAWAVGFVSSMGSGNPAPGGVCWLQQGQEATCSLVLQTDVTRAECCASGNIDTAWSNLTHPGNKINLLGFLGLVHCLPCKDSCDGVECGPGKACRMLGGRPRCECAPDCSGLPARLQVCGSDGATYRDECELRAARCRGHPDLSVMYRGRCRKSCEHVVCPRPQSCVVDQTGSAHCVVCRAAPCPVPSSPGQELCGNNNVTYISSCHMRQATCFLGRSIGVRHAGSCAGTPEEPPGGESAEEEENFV
Sequence of Fibroblast growth factor 10 (Homo sapiens) (O15520 whole entry, looked up): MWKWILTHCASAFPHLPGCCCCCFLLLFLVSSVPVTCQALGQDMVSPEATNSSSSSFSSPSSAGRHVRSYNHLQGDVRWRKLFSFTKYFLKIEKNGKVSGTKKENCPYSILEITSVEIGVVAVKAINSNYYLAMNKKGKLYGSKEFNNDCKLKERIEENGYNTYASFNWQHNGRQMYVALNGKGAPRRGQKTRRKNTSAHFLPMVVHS
Sequence of Epidermal growth factor receptor (Homo sapiens) (P00533 whole entry, looked up): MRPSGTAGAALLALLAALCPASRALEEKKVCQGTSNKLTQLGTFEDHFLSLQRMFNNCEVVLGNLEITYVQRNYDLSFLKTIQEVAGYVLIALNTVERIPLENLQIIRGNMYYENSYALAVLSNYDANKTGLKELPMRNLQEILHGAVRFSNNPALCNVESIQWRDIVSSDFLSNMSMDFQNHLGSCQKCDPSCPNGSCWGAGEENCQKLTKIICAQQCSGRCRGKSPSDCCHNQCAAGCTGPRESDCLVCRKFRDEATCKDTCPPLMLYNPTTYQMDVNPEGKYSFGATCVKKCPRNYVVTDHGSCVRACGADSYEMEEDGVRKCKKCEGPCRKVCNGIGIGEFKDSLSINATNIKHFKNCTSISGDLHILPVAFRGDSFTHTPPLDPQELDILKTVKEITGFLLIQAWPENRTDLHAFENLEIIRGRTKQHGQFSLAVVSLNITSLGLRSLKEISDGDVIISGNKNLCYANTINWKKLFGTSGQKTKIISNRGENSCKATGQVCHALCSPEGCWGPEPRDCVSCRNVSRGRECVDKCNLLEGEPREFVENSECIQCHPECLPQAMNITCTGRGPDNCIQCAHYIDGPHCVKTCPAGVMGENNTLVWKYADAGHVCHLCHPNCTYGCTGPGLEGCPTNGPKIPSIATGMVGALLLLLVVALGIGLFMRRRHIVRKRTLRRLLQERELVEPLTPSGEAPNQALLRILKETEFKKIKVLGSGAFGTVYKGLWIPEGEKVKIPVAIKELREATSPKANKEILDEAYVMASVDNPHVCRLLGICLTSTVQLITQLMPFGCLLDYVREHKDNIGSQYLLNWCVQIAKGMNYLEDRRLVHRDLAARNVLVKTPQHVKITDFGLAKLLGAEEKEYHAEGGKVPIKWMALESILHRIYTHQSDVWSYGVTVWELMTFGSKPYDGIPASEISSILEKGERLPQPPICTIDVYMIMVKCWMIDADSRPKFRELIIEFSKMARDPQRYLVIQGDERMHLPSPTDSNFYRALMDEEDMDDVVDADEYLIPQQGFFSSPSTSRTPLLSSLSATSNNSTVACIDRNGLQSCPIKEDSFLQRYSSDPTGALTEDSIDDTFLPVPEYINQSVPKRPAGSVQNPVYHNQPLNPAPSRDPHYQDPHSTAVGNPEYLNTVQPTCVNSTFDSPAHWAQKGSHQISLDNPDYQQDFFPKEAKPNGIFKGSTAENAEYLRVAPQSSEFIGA
Sequence of Torsin-1A-interacting protein 1 (Homo sapiens) (Q5JTV8 whole entry, looked up): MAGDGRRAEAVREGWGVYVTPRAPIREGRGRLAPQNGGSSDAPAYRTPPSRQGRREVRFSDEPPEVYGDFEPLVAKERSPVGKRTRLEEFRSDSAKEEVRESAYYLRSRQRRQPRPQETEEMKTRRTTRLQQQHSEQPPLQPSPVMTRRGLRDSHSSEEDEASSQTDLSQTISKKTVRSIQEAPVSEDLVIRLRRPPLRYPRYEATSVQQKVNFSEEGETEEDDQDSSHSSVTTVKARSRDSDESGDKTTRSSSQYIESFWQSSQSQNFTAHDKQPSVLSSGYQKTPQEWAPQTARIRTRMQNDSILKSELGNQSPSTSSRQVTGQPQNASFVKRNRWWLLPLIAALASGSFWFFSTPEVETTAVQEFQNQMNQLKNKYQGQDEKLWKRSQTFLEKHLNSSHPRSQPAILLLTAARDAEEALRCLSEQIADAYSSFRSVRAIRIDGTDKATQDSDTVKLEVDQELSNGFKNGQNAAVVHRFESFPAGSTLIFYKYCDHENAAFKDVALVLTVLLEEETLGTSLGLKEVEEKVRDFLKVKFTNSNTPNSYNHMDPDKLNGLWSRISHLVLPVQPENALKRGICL
Sequence of Left-right determination factor 2 (Homo sapiens) (O00292 whole entry, looked up): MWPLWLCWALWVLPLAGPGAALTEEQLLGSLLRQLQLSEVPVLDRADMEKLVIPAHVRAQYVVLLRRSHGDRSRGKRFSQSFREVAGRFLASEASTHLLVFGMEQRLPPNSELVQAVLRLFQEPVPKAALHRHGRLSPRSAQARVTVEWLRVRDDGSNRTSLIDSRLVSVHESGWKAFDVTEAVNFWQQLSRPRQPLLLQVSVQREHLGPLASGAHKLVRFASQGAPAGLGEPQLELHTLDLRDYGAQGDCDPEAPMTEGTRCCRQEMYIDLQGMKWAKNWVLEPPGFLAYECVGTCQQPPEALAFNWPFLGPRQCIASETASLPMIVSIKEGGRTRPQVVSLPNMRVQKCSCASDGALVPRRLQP

| SMILES | composite z-score [1] | composite z-score [2] | composite z-score [3] | z-score [4] | composite z-score [5] | composite z-score [6] | composite z-score [7] | composite z-score [8] | composite z-score [9] | composite z-score [10] | composite z-score [11] | z-score [12] | composite z-score [13] | composite z-score [14] | composite z-score [15] | composite z-score [16] | composite z-score [17] | composite z-score [18] | composite z-score [19] | composite z-score [20] |
| --- | --- | --- | --- | --- | --- | --- | --- | --- | --- | --- | --- | --- | --- | --- | --- | --- | --- | --- | --- | --- |
| C=C(C(=O)CC[C@H](OC(=O)c1cccnc1)c1ccc(CO)o1)C(C)C | 1.08 | 0.0114 | -0.239 | 0.586 (inactive) | 0.866 | 0.836 | 0.0193 | 0.406 | 0.603 | 0.935 | 0.362 | -1.43 | 0.584 | 0.627 | -0.316 | 0.0973 | 0.39 | 0.013 | 1.18 | 1.19 |
| O=C(CCCCCCC(=O)Nc1ccccc1)N/N=C/c1ccccc1 | 0.45 | -0.176 | -0.311 | -0.519 (inactive) | -0.136 | -0.401 | 0.0504 | -0.41 | 0.328 | 0.18 | -0.162 | -0.529 | 0.229 | -0.507 | -0.491 | -0.18 | 0.0224 | -0.216 | 0.255 | -0.454 |
| COc1ccc([Si](C)(C)[C@H]2[C@H](CCn3cc([C@H](O)c4ccccc4)nn3)O[C@@]3(C(=O)N(Cc4ccc(N5CCOC5=O)cc4)c4ccccc43)[C@@H]2C)cc1 | -0.215 | 0.555 | 0.282 | -0.372 (inactive) | -1.23 | -2.18 | -0.228 | -1.54 | -0.958 | -0.794 | -0.873 | -2.21 | -0.849 | 0.287 | 0.481 | -0.176 | -0.138 | -0.1 | -0.833 | -0.374 |
| O=C1c2ccccc2[C@@]2(Cc3ccccc3N(C3CC3)C2=O)[C@H](c2ccc(CO)cc2)N1C1CCCCC1 | -1.5 | 0.16 | 0.615 | -0.402 (inactive) | -0.364 | -0.492 | -0.412 | -0.558 | -0.526 | 0.5 | 0.0731 | 0.056 | -0.825 | 0.0762 | 0.347 | -0.096 | 0.107 | -0.0165 | -0.502 | 0.233 |
| COCC(=C=CC[C@H](O)c1cccc(OCCO)c1)C[C@H](O)c1ccccn1 | 0.543 | 0.161 | -0.173 | -1 (inactive) | 1.3 | -0.214 | -0.366 | -0.0496 | 0.354 | 0.281 | 0.0462 | -0.0093 | -0.0587 | -0.319 | -0.621 | 0.0151 | 0.0952 | 0.167 | 1.68 | 1.26 |
| COc1ccc([Si](C)(C)[C@H]2[C@H](CCn3cc([C@H](O)c4ccccc4)nn3)O[C@@]3(C(=O)N(Cc4cccc(N5C(=O)c6cccc7cccc5c67)c4)c4ccccc43)[C@@H]2C)cc1 | 0.661 | -0.0526 | 0.837 | -0.762 (inactive) | -0.718 | -1.22 | -1.04 | -1.4 | -1.66 | -0.456 | -0.56 | -2.67 | -0.823 | 0.419 | 1.13 | -0.175 | -0.2 | 0.206 | -0.0061 | -1.02 |
| O=C(O)[C@H]1C[C@H]2C(=O)N3CCC[C@H]3C(=O)N2[C@H]1c1cccc(OCCO)c1 | 1.6 | 0.0484 | 0.0998 | -0.184 (inactive) | 0.262 | 0.486 | 0.0626 | 0.384 | 0.884 | -0.0254 | 1.1 | 1.55 | 0.266 | 0.0384 | 0.286 | -0.0944 | -0.167 | 0.0951 | 0.83 | 1.67 |
| CC=CC(O)C1C=CC2C(=O)N(C)C(=O)C2N1N1CCCCC1 (stereo not given) | 1.11 | 0.123 | 0.452 | 0.661 (inactive) | 0.888 | 1.23 | 0.519 | 1.26 | 0.22 | 0.898 | 1.15 | 0.121 | 0.364 | 1.41 | 0.127 | 0.0559 | -0.151 | -0.39 | 0.923 | 1.1 |
| C[n+]1ccc(CCCO)cc1 | 0.365 | -0.0442 | 0.0977 | -0.164 (inactive) | 0.113 | -0.262 | -0.455 | 0.0584 | 0.457 | 1.57 | -0.225 | -0.125 | 0.0525 | -0.628 | 0.371 | -0.0462 | 0.475 | -0.253 | 1.26 | -0.739 |
| C=C(/C=C/CNS(=O)(=O)c1ccc(C)cc1)[C@H](O)[C@H]1CCCN1S(=O)(=O)c1ccccc1[N+](=O)[O-] | 0.61 | 0.0684 | 0.0163 | -0.112 (inactive) | 0.582 | 0.139 | 0.669 | 0.998 | 0.727 | 0.809 | -0.197 | -2.48 | 0.77 | -0.115 | -0.795 | -0.119 | -0.138 | -0.272 | 0.581 | 0.616 |
| Cc1c(NC(=O)/C(C#N)=C/C=C/c2ccccc2[N+](=O)[O-])c(=O)n(-c2ccccc2)n1C | 1.03 | -0.0194 | 0.147 | 4.71 (inactive) | 0.386 | 0.417 | 0.187 | 0.71 | 0.446 | 0.0089 | 0.475 | -2.79 | 0.34 | 0.517 | 0.188 | -0.092 | -0.292 | -0.527 | 0.37 | 0.556 |
| C=CCOC(=O)[C@H]1[C@@H]2C(=O)O[C@@H](c3ccccc3)[C@@H](c3ccccc3)N2[C@@H](c2ccc(OCCOC(=O)[C@H]3C[C@H]4C(=O)N[C@@H](CCCC[N+](C)(C)C)C(=O)N4[C@H]3c3cccc(OCCO)c3)cc2)[C@]12C(=O)Nc1ccc(I)cc12 | 1.1 | -0.179 | -0.0243 | 0.997 (inactive) | 0.809 | 0.701 | 0.335 | 0.376 | 0.763 | 0.111 | 0.62 | -1.38 | 0.73 | 0.727 | 0.119 | -0.0721 | -0.138 | 0.0051 | 0.62 | 0.113 |
